LGR2 inh: inhibitors of bursicon-induced LGR2 CRE-luciferase signal, primary screen, cell-based, HEK293, CRE-luciferase reporter, bursicon stimulation | Drosophila bursicon receptor LGR2 (rickets) | bursicon-stimulated, 4 h | inhibition, % at 9.99 µM | 380,000 tested, 0.35% active;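 active = drop in luminescence signal, shown as inhibition above about 50% in the replicate tests, limit read from the data, passing the limit was not always enough; inconclusive = probably only some replicates passing the limit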;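 note: agonist challenge used bursicon conditioned medium at about half maximal strength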
PAX8 reporter: inhibitors of PAX8-driven TPO luciferase reporter, primary screen, RMG-I cells, single concentration; AID 652154, 2013; 360,000 tested, 1.2% active; inhibition, % at 12.6 µM; SteadyGlo, 24 h;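 active = mean replicate inhibition at least 60% with every replicate also reaching 60%; inconclusive = only one of the two criteria is met; inactive = mean below 60% and not all replicates reaching 60%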;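 note: luciferase light reporting Pax8 driven TPO promoter activity; plate controls were median of neutral control wells for no effect and mitoxantrone controls for full effect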
EWS-Fli inh: EWS/Fli-driven NR0B1 reporter inhibitors, primary screen, A673 cells, NR0B1 luciferase, luminescence, MLPCN library. AID 651661, 2012. viability-normalised. inhibition, % at 12.6 µM. 350,000 tested, 0.67% active;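 active = mean inhibition of at least 50% after viability correction, with every replicate also passing that limit; inconclusive = mean reaches 50% but only one of two replicates passes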;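 note: firefly luciferase signal divided by Alamar Blue viability fluorescence both relative to DMSO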
MITF TRPM1 inh: inhibitors of MITF-dependent TRPM1 promoter reporter, primary screen, cell-based, SK-MEL-5, single point, luciferase; SK-MEL-5 TRPM1 promoter luciferase, 24 h; inhibition, % at 12.5 µM; 330,000 tested, 0.83% active;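 active = mean inhibition across replicates of 60% or more, whatever share of single replicates reaches that level; inconclusive = some that reach 60%, reason not given; inactive = mean inhibition across replicates below 60%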
Shn3 inh set2: reduction of Shn3 3'UTR firefly luciferase signal, primary screen, Schnurri-3 inhibitor project, cell-based, Clone20 osteoblasts, set 2; Clone20 osteoblast Shn3 3'UTR firefly luciferase, 24 h; inhibition, % at 12.5 µM; 360,000 tested, 0.52% active; AID 588674, 2011;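 active = mean inhibition of at least 75% with every replicate also reaching 75%; inconclusive = mean inhibition at least 75% but some replicate below; inactive = mean inhibition below 75%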;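 note: 0% = median of neutral control wells and 100% = pilot-screen positive control compound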
LMP1 NFkB inh: EBV LMP1-driven NF-kappaB luciferase reporter inhibitors, primary screen, cell-based, luminescence, single point. AID 504558, 2011. 350,000 tested, 0.69% active. inhibition, % at 12.5 µM. LMP1-induced NF-kappaB luciferase reporter cells; in the data active = inhibition above about 41%; inconclusive = no clear call, values can overlap the other calls;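 note: 0% = neutral control wells and 100% = reference inhibitor control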
* hit, by the source's call; i = inactive; ? = inconclusive; / = no result given. An excerpt weighted towards active compounds, which were near 2.2% of everything screened.

SMILES | LGR2 inh | PAX8 reporter | EWS-Fli inh | MITF TRPM1 inh | Shn3 inh set2 | LMP1 NFkB inh
CCN=C1NN=C(c2cc(C)n(Cc3ccco3)c2C)CS1 | / | / | 64.3* | 80.0* | 37.0 | 69.6*
CCC(=O)N[C@@H]1C=C[C@@H](CC(=O)NCC2CC2)O[C@@H]1CO | -1.0 | / | -2.1 | / | / | /
CC(=O)N(C[C@@H]1[C@@H](c2ccc(C3=CCCC3)cc2)[C@@H](CO)N1CC1CC1)C(C)C | -18.1 | / | -1.0 | / | / | /
O=C(c1ccccc1)N1CC[C@@H]2[C@H]1c1cc(-c3ccc(F)cc3)ccc1N[C@@H]2CO | -1.9 | -11.0 | 5.5 | / | / | /
COc1ccc(NC(=O)N(C)C[C@@H]2Oc3ncc(C#CCC(C)C)cc3C(=O)N([C@@H](C)CO)C[C@H]2C)cc1 | 7.1 | 12.1 | 9.6 | / | / | /
CCN1CCN(Cc2ccc(NC(=O)c3cc(NC(=O)c4cnn(-c5ccccc5)c4N)cc(OC)c3)cc2C(F)(F)F)CC1 | -16.8 | -1.7 | 61.3* | 79.3* | 15.4 | 4.8
O=C(C[C@H]1C=C[C@H](NC(=O)c2ccc(F)cc2)[C@@H](CO)O1)NCCc1ccncc1 | 2.3 | -25.5 | -3.6 | / | / | /
Cc1ccc(-c2cn(-c3ccc(OC(F)F)cc3)c3[n+]2CCCCC3)cc1 | 10.1 | 47.6 | 5.6 | 28.1 | 87.7* | 10.0
Fc1cccc(CN2C[C@@H]3N[C@H](C2)C3c2ccc(/C=C/c3ccccc3)cc2)c1 (stereo partly specified) | 12.3 | -89.9 | -9.4 | / | / | /
C[C@H]1CN([C@@H](C)CO)S(=O)(=O)c2ccc(-c3ccccc3)cc2O[C@@H]1CN(C)Cc1ccncc1 | -3.1 | / | 13.4 | / | / | /
C[C@@H]1CN([C@@H](C)CO)C(=O)Cc2cc(NC(=O)Nc3ccc(C(F)(F)F)cc3)ccc2O[C@H]1CN(C)Cc1ccccc1 | 0.5 | 67.9* | 13.6 | / | / | /
COc1c(Cl)cc(Cl)cc1/C=N/NC(=O)c1nnn(-c2nonc2N)c1CN1CCC(C)CC1 | 25.7 | -19.3 | -1.8 | 12.8 | 21.1 | -10.2
CC[n+]1c(/C=C(\C)SC)sc2ccccc21 | 12.6 | / | 0.6 | 10.4 | -14.6 | -3.9
COC(=O)C[C@@H]1CC[C@H]2[C@H](COc3ccc(NC(=O)Nc4cccc(C#N)c4)cc3C(=O)N2C)O1 | 11.3 | 3.7 | 33.6 | / | / | /
COc1cccc(OCCn2cc(C(C)=O)c3ccccc32)c1 | 8.5 | 19.7 | 4.0 | 25.4 | 87.3* | 9.7
COc1cc2nc(C3CCC3)nc(N3CCN(c4ccccn4)CC3)c2cc1OC | / | / | / | -13.4 | 34.2 | 10.4
O=C(CSc1nnc(-c2ccccc2F)n1C1CCCCC1)N1CCCC1 | / | -8.9 | / | 9.2 | -13.2 | 5.9
Cc1cc(=O)n(CCO)c(O)c1C#N | / | -3.2 | / | 10.1 | -16.3 | 18.2
COc1ccccc1-c1ccc2c(c1)O[C@H](CN(C)Cc1ccc3c(c1)OCO3)[C@H](C)CN([C@H](C)CO)S2(=O)=O | -3.8 | 66.8* | 1.7 | / | / | /
OCC1OC(n2cnc3c(NCCc4ccccc4)ncnc32)C(O)C1O (stereo unspecified) | -38.5 | -21.7 | -24.5 | -43.1 | -46.9 | 7.0
Nc1cc2c3c(cccc3c1)C(=O)N(CCN1CCCC1)C2=O | -19.1 | 11.3 | 39.1 | 90.0* | 6.2 | -13.5
Cc1noc(C)c1NC(=O)Nc1ccc2c(c1)C(=O)N([C@H](C)CO)C[C@@H](C)[C@@H](CN(C)C(=O)Nc1ccc3c(c1)OCO3)OCCCC[C@@H](C)O2 | 7.4 | / | -12.3 | / | / | /
C[C@@H]1CN([C@@H](C)CO)C(=O)Cc2cc(NC(=O)Nc3ccccc3)ccc2O[C@H]1CN(C)Cc1ccc(-c2ccccc2)cc1 | 18.1 | 68.4* | 10.2 | / | / | /
CC1CCc2c(sc(NC(=O)Cn3cnc([N+](=O)[O-])n3)c2C(N)=O)C1 (stereo unspecified) | 19.6 | -8.6 | -2.7 | 0.6 | -6.4 | -8.9
Cc1ccc2c(c1)c1ccc3c(c1n2C)C(=O)C=CC3=O | -11.1 | 1.6 | 39.9 | 92.8* | 94.7* | -69.0
SMILES | LGR2 inh | PAX8 reporter | EWS-Fli inh | MITF TRPM1 inh | Shn3 inh set2 | LMP1 NFkB inh
COc1ccccc1/C=C/c1nc2ccccc2c(=O)o1 | 1.6 | -109.8 | -111.2 | -30.3 | -59.7 | -14.1
Oc1c(I)cc(I)c2cccnc12 | / | 99.8* | 51.8* | 20.5 | 94.1* | -3.4
CC(=O)Nc1ccc(-c2ccnc3c2CC(C(=O)NCc2ccco2)O3)cc1 (stereo unspecified) | -9.9 | ? | 62.3* | / | 6.4 | /
O=C(Nc1ccc([N+](=O)[O-])cc1)Nc1nc(-c2ccc(Cl)s2)cs1 | 49.4 | 105.8* | 40.6 | 72.2* | ? | 54.7*
O=C(CN(Cc1ccc(Br)cc1)S(=O)(=O)c1ccccc1)NCc1cccnc1 | 10.7 | -4.1 | -6.1 | 6.7 | -15.4 | 6.4
O=C(Oc1c(CN2CCOCC2)cc(Cl)c2cccnc12)c1ccccc1Cl | 10.8 | 45.9 | 21.2 | 75.5* | ? | 71.1*
COc1ccccc1N1CCN(c2ncc(C(=O)N3CCN(c4cccc(Cl)c4)CC3)c3ccccc23)CC1 | 38.7 | -20.8 | 13.7 | 40.7 | 92.7* | 31.9
COC(=O)C[C@@H]1CC[C@@H]2[C@H](COc3ccc(NS(=O)(=O)c4ccc(F)cc4)cc3C(=O)N2C)O1 | 1.5 | -6.4 | 5.8 | / | / | /
C[C@H](CO)N1C[C@H](C)[C@H](CN(C)S(=O)(=O)c2cn(C)cn2)Oc2ccc(NC(=O)Nc3ccc(C(F)(F)F)cc3)cc2CC1=O | -1.6 | 42.9 | 61.1* | 23.9 | 1.6 | -6.5
Cc1onc(C(=O)N2CCN(Cc3ccccc3)CC2)c1[N+](=O)[O-] | -3.8 | 1.1 | -1.1 | 7.0 | -26.0 | -1.5
CC(C)CC#Cc1ccc2c(c1)O[C@@H](CN(C)Cc1ccc3c(c1)OCO3)[C@@H](C)CN([C@@H](C)CO)S2(=O)=O | -16.0 | / | 58.1* | / | / | /
CC(C)CC#Cc1ccc2c(c1)O[C@@H](CN(C)Cc1ccccc1)[C@@H](C)CN([C@H](C)CO)S2(=O)=O | -32.6 | / | -4.3 | / | / | /
COc1cc2nc(C3CCC3)nc(N3CCN(c4ccccc4OC)CC3)c2cc1OC | 19.6 | 88.6* | 10.8 | 8.5 | 7.6 | 14.5
COC(=O)C[C@H]1CC[C@H]2[C@@H](COc3ccc(NS(=O)(=O)c4ccccc4F)cc3C(=O)N2C)O1 | 13.4 | / | 6.5 | / | / | /
COC(=O)C[C@H]1C=C[C@H](NC(=O)Nc2ccc(C(F)(F)F)cc2)[C@H](CO)O1 | 25.4 | -6.5 | -44.1 | / | / | /
COc1cc(CNc2ncnc3c2ncn3[C@H]2CN(Cc3ccc(-c4ccccc4)cc3)C[C@@H](CO)O2)cc(OC)c1OC | 15.0 | 93.7* | 35.0 | / | 48.4 | /

Assay outcomes: PubChem BioAssay, Broad Institute
